Only some compounds are listed: those with a hit (about 3.3% of all), similar ones and a draw of the others.
Arbovirus anti: antivirals against arbovirus infection; arbovirus infection cell-based antiviral screen; inhibition, % at 10 µM; 0.37% of 200,000 active; in the data active = inhibition above about 30%
PERK inhibitor: inhibitors of human PERK kinase; Q9NZJ5; CHO PERK-DD fusion, SEAP luminescence translation reporter; inhibition, % at 5.6 µM; 0.17% of 220,000 active; AID 1416;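 active = inhibition above the mean inhibition of all tested compounds plus 3 SD, set separately per screening campaign, cut at about 2.9% in these data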;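 also: PERK kinase domain activated by AP20187 dimerizer at 100 nM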
WT yeast gro inh: growth inhibition of WT yeast, mitochondrial fusion screen; mitochondrial fusion phenotypic screen, WT strain; inhibition, % at 10 µM; 2.1% of 190,000 active; in the data active = inhibition above about 58%; tested in S. cerevisiae
ROMK mod: modulators of human ROMK potassium channel; P48048; 2% of 130,000 active; Tet-inducible ROMK, thallium flux fluorescence; actives lie on both sides; B-score at 10 µM;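 active = signal ratio slope over the read window, or its plate-corrected B-score, at least 3 SD from the plate mean, either direction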;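 also: B-score of the F/F0 ratio slope over 7 to 12 s after thallium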
ROMK hit retest: confirmation of human ROMK potassium channel modulators. shares compounds with ROMK mod. ROMK thallium flux, fluorescence ratio; hits give low values. normalized thallium flux (F/F0 slope) at 10 µM. 54% of 3,000 active;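 active = Flux at 10 µM at least 3 SD below or above vehicle control mean in one or both replicates; inconclusive = no clear call, values can overlap the other calls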
A number is an active result.

Results for CCOC(=O)C(=Cc1ccc(-n2cncn2)cc1)C(=O)OCC ?
Arbovirus anti: inactive; PERK inhibitor: inactive; WT yeast gro inh: inactive; ROMK mod: -5.1; ROMK hit retest: 0.063

What do the screens show for `COc1ccc(CNCCC2(Cc3ccccc3)CC(C)N(C)CC2C)cc1OC` (stereo not drawn)?
Arbovirus anti: inactive; PERK inhibitor: inactive; WT yeast gro inh: inactive; ROMK mod: inactive

How did COc1cccc(C(=O)O/N=C(\C)c2cnccn2)c1 do in these assays?
Arbovirus anti: inactive; PERK inhibitor: inactive; WT yeast gro inh: inactive; ROMK mod: -3.6; ROMK hit retest: 0.064

What do the screens show for `COc1ccc(S(=O)(=O)NC(C)C(=O)O)cc1` (stereo not drawn)?
Arbovirus anti: inactive; PERK inhibitor: inactive; WT yeast gro inh: inactive; ROMK mod: 1; ROMK hit retest: inactive

Results for O=C(O)c1cccc2c1C(=O)c1ccccc1C2=O ?
Arbovirus anti: inactive; PERK inhibitor: inactive; WT yeast gro inh: inactive; ROMK mod: -2.4; ROMK hit retest: inactive

Results for Clc1ccc(CNC2CCCC2)c(Cl)c1 ?
Arbovirus anti: inactive; PERK inhibitor: inactive; WT yeast gro inh: inactive; ROMK mod: inactive

Results for CCN(CC)S(=O)(=O)c1ccc(Cl)c(NC(=O)COC(=O)c2c(C)noc2C)c1 ?
Arbovirus anti: inactive; PERK inhibitor: inactive; WT yeast gro inh: inactive

How did O=C1C=CC(=O)C(C2=C3C(=O)N(CCc4ccccc4)CC(=O)N3CCC2)=C1 do in these assays?
Arbovirus anti: inactive; PERK inhibitor: inactive; WT yeast gro inh: inactive; ROMK mod: -3; ROMK hit retest: 0.051

What do the screens show for `Cc1ccc2c(c1)C(=O)CCCCC(=O)N2`?
PERK inhibitor: inactive

Results for OC(CNc1ccccc1)Cn1ccc2ccccc21 (stereo not drawn) ?
Arbovirus anti: inactive; PERK inhibitor: inactive; WT yeast gro inh: inactive; ROMK mod: inactive

Results for COc1cc(NC(C)=O)c2ncccc2c1[N+](=O)[O-] ?
Arbovirus anti: inactive; PERK inhibitor: inactive; WT yeast gro inh: inactive; ROMK mod: -4.7; ROMK hit retest: 0.046

What do the screens show for `CC(=O)Nc1nc2n(n1)C(c1ccccc1)C=C(c1ccccc1)N2` (stereo not drawn)?
Arbovirus anti: inactive; PERK inhibitor: inactive; WT yeast gro inh: inactive

Results for CCN(CC)C(=O)C1CCCN(c2ccccc2[N+](=O)[O-])C1 (stereo not drawn) ?
Arbovirus anti: inactive; PERK inhibitor: inactive; WT yeast gro inh: inactive; ROMK mod: inactive

What do the screens show for `Cc1nn(Cc2ccccc2)c2c1C(c1ccc(Cl)cc1)C(C#N)=C(N)O2` (stereo not drawn)?
Arbovirus anti: inactive; PERK inhibitor: inactive; WT yeast gro inh: inactive; ROMK mod: -2.9; ROMK hit retest: 0.059

What do the screens show for `O=C(Nc1ccccc1C(=O)Nc1nnc(C(F)(F)F)s1)c1ccccc1Cl`?
PERK inhibitor: inactive; ROMK hit retest: 0.061

How did CC(C)C(c1nnnn1Cc1ccc(F)cc1)N1CCN(C2CCCCC2)CC1 (stereo not drawn) do in these assays?
Arbovirus anti: inactive; PERK inhibitor: inactive; WT yeast gro inh: inactive; ROMK mod: -5; ROMK hit retest: 0.061

Results for CCCC1=C(C(=O)OCC)C(c2cccs2)C(C#N)=C(N)O1 (stereo not drawn) ?
Arbovirus anti: inactive; PERK inhibitor: inactive; WT yeast gro inh: inactive; ROMK mod: 2.3; ROMK hit retest: inactive

Results for O=S(=O)(c1cc(Cl)ccc1Cl)N1CCN(Cc2ccc3c(c2)OCO3)CC1 ?
Arbovirus anti: inactive; PERK inhibitor: inactive; WT yeast gro inh: inactive

How did CCOC(=O)N/N=C/c1c(F)c(F)c(F)c(F)c1F do in these assays?
Arbovirus anti: inactive; PERK inhibitor: inactive; WT yeast gro inh: inactive; ROMK mod: 1.5; ROMK hit retest: inactive

How did Cc1occc1C(=O)Nc1ccc2c(c1)OCCO2 do in these assays?
Arbovirus anti: inactive; PERK inhibitor: inactive; WT yeast gro inh: inactive; ROMK hit retest: inactive

How did O=C(C1=NN(c2ccccc2)C2C(=O)N(c3ccccc3)C(=O)C12)c1ccccc1 (stereo not drawn) do in these assays?
Arbovirus anti: inactive; PERK inhibitor: inactive; WT yeast gro inh: inactive; ROMK mod: inactive

How did COCCCNC(=O)c1c(N)n(/N=C/c2cccnc2)c2nc3ccccc3nc12 do in these assays?
Arbovirus anti: inactive; PERK inhibitor: inactive; WT yeast gro inh: inactive; ROMK mod: inactive; ROMK hit retest: inconclusive

How did CCCn1c2ccc(/C(C)=N\O)cc2c2cc(/C(C)=N/O)ccc21 do in these assays?
Arbovirus anti: inactive; PERK inhibitor: inactive; WT yeast gro inh: inactive

How did O=C(c1ccccc1Sc1c(Cl)cccc1[N+](=O)[O-])N1CCOCC1 do in these assays?
Arbovirus anti: inactive; PERK inhibitor: inactive; WT yeast gro inh: inactive; ROMK mod: inactive

Results for O=C(N/N=C/c1ccc(O)c(O)c1)c1ccc(CSc2cccc3cccnc23)cc1 ?
Arbovirus anti: inactive; PERK inhibitor: inactive; WT yeast gro inh: inactive

Results for O=C(Nc1ccccc1)C1=C[C@@H](C2CCCCC2)C[C@@H](OCc2ccc(CO)cc2)O1 ?
Arbovirus anti: inactive; PERK inhibitor: inactive; WT yeast gro inh: inactive

Results for COc1cc(-c2nnc(SCc3ccccc3Cl)o2)cc(OC)c1OC ?
Arbovirus anti: inactive; PERK inhibitor: inactive; WT yeast gro inh: inactive

What do the screens show for `O=C(c1cc(F)ccc1F)C1CCCN(C(=O)CCN2CCCCO2)C1` (stereo not drawn)?
Arbovirus anti: inactive; PERK inhibitor: inactive; WT yeast gro inh: inactive; ROMK mod: inactive

Results for COc1ccc(NC(=O)C2CSC(C)(C)N2C=O)cc1 (stereo not drawn) ?
Arbovirus anti: inactive; PERK inhibitor: inactive; WT yeast gro inh: inactive

Results for C/C(=C\c1ccco1)CN1CCN(Cc2ccc(C)o2)C(CCO)C1 (stereo not drawn) ?
Arbovirus anti: inactive; PERK inhibitor: inactive; WT yeast gro inh: inactive; ROMK mod: inactive

Results for CCC(=O)Nc1ccc2c(c1)C(=O)c1ccccc1C2=O ?
Arbovirus anti: inactive; PERK inhibitor: inactive; WT yeast gro inh: inactive; ROMK mod: inactive

What do the screens show for `O=C(O)c1cc(N2C(=O)C3CC=CCC3C2=O)ccc1NCc1cccnc1` (stereo not drawn)?
Arbovirus anti: inactive; PERK inhibitor: inactive; WT yeast gro inh: inactive; ROMK mod: 2.6; ROMK hit retest: inactive

How did Cc1ccccc1-n1c(C)cc(/C=N/Nc2ccc([N+](=O)[O-])cn2)c1C do in these assays?
Arbovirus anti: inactive; PERK inhibitor: inactive; WT yeast gro inh: inactive; ROMK mod: inactive

How did CC(=O)N1C(=O)C(=C2C=C(C)OC(C)=C2)c2ccccc21 do in these assays?
Arbovirus anti: inactive; PERK inhibitor: inactive; WT yeast gro inh: inactive; ROMK hit retest: 0.0624

Results for O=C1C=C(c2ccccc2)C(=O)N1Nc1ccccc1 ?
Arbovirus anti: inactive; PERK inhibitor: inactive; WT yeast gro inh: 87; ROMK mod: -3.6; ROMK hit retest: 0.061

What do the screens show for `Cc1ccc(CN2CCN(/N=C/c3cccnc3)CC2)cc1`?
Arbovirus anti: inactive; PERK inhibitor: inactive; WT yeast gro inh: inactive

Results for O=C(Nc1nnc(C2CCCCC2)s1)c1ccc(Br)s1 ?
Arbovirus anti: inactive; PERK inhibitor: inactive; WT yeast gro inh: inactive

How did CCCSC(=S)c1c(C)[nH]n(-c2ccccc2)c1=O do in these assays?
PERK inhibitor: inactive; ROMK hit retest: 0.12

Bioassay records: PubChem, several laboratories
